# In the OligoGym collection:
# Biological target: COMMD8
# Experiment: pooled miR-30 sensor sort-seq; sequence = guide strand
# Conditions: shRNA
# Note: reference of the scale not given here.
row,Sequence,sensor-assay potency score (higher = more potent)
1,TTTCTCTTGACAGAGCCTGTTT,-0.392
2,AACAGTGTGATAATCTTGGTAC,-0.396
3,TATTGCTGCTTTCTCAGCCTGG,-0.453
4,TTGATTTCATCTTTCCTACTTT,-0.353
5,TTCTTTTACATCTAGATGCAGG,-0.776

# Biological target: COPE
# Experiment: as above
# Conditions: shRNA
row,Sequence,sensor-assay potency score (higher = more potent)
1,TTACGTCGAACAGCTCGTCTAC,-0.753
2,TTCTCTTCAGCTCCTTCCGGGC,-0.99
3,ATTCTCTTCAGCTCCTTCCGGG,-0.00872
4,AAAGTCGTTCTCCTTGGCCTGG,-1.24
5,TTTACGTCGAACAGCTCGTCTA,-1.05
6,TTGATGAAGGGATGGGACCTGT,-0.268
7,TTGACCAGCGTCTCTGGGTAGC,-0.621
8,TTCTTTACGTCGAACAGCTCGT,-0.53
9,TCAGCTGGGACAGGTATCGGTT,-0.759
10,TCATCTCTCGGTCCAGCTCGGC,-1.47
11,TTGATAGCTTCACCCGCTGCGC,-1.31
12,AACAGCTCGTCTACCTCCCCGG,-0.819

# Biological target: COPS6
# Experiment: as above
# Conditions: shRNA
row,Sequence,sensor-assay potency score (higher = more potent)
1,TACTGCTGCATCCACCTCCATC,-1.31
2,TTCCTTGTCAATGATAATCTTC,-0.166
3,TTCAACTTCAGAAAGAGGGGGC,0.785
4,TTAAACTGCTCCTCCTTGGTGT,0.63
5,TCGTAGAGGACATTGAACTTGT,0.432
6,TTGATCATAAAAATCTGTCTTG,0.185
7,TTGTCGGTCGTAGAGGACATTG,-1.74
8,TTGAACTTGTTCACAAACTGGT,0.64
9,TTGTCTGTGCTGAGCACCGGGA,-0.77
10,AATCTGTCTTGAACTTGTCTGT,-0.335
11,TCTGTCTTGAACTTGTCTGTGC,0.397
12,TTGTCAATGATAATCTTCTCTT,-0.44

# Biological target: COPS7A
# Experiment: as above
# Conditions: shRNA
row,Sequence,sensor-assay potency score (higher = more potent)
1,TTCTAGGATGAACATGTCCAGT,-1.29
2,TCTAACATTGGGCATGTCCAGC,-1.04
3,TTGGTTGGCACGGCTCACCTGC,-0.606
4,TAATACAATCTATATACCCTTC,-0.206
5,TAGTGTGACAGGATTCTAGGAT,0.596
6,TAGGAGCAGAAATTGCTCCTGG,-0.149
7,TTCAGCTAAGTAGTCAGCGTAT,-0.555
8,TACACTTTACTTTAGCAGCCAG,-0.419
9,TTTACTTTAGCAGCCAGGGTGA,-0.299
10,TGAACCTAGGATTATCAGCTGG,-0.856
11,TTATTCTTCTGAGCCTCTGTTA,-0.522
